From PubChem
Sampled rows, rich in hits. Any-hit rate of the full collection: about 2.5%.
Exocytosis inh: blocks lytic granule exocytosis; AID 651702; actives 0.66% (n = 360,000); inhibition, % at 10 µM; TALL-104 LAMP-1 surface exposure, flow cytometry; cells stimulated with thapsigargin and PMA;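 active = inhibition above about 55%, limit read from the data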
rCAG RNA binder: r(CAG) repeat RNA binding. inhibition, % at 3 µM. TO-PRO-1 dye displacement fluorescence. AID 651821. actives 1.3% (n = 370,000);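 active = inhibition above the plate cutoff, the mean of all test compounds on that plate plus 3 SD, cut at about 35% in these data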;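 also: higher means more dye released from RNA so lower well fluorescence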
PG9 Ab binder: small molecules binding HIV-1 gp120 antibody PG9; TR-FRET gp120-PG9 antibody binding; actives 0.43% (n = 360,000); inhibition, % at 6.7 µM; in the data active = inhibition above about 8.5%
ABCB6 inh 2: human ABCB6 transporter inhibition | K562-ABCB6 porphyrin accumulation, flow cytometry, 1 h; active compounds read low | actives 0.19% (n = 360,000) | AID 602162 | Q9NP58 | fluorescence ratio to DMSO, % at 10 µM;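 active = fluorescence ratio to DMSO below 75%, the collection mean minus 3 SD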;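 also: signal is porphyrin accumulated inside mitochondria; lower ratio means ABCB6 inhibition with less porphyrin fluorescence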
Target sequence (Q9NP58 whole entry, looked up): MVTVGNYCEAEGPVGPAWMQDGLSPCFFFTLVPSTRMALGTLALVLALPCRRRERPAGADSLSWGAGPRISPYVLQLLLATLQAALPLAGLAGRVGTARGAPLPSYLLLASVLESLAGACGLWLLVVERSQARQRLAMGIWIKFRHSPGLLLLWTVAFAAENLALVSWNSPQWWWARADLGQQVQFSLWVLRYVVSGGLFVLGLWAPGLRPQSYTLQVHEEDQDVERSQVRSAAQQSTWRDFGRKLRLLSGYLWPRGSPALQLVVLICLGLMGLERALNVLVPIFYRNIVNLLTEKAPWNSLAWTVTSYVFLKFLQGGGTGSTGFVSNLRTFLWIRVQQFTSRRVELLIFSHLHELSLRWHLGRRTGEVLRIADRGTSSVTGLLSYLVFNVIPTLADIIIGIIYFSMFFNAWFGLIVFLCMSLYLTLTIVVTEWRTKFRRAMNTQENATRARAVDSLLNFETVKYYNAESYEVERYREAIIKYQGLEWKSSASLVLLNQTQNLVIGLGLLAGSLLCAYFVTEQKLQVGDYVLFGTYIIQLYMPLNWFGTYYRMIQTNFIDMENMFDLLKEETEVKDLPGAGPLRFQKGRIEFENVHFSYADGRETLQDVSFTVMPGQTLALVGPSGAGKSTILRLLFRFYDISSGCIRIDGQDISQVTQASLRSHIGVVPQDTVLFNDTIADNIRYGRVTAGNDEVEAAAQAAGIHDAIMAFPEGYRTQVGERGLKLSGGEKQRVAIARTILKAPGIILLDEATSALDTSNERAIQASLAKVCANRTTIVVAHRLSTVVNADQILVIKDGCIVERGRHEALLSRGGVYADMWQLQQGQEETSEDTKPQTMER
rCAG bind conf: r(CAG) RNA repeat binding, confirmation; shares compounds with rCAG RNA binder; TO-PRO-1 dye displacement fluorescence; inhibition, % at 3 µM; actives 70% (n = 4,300);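 active = inhibition above a per-plate cutoff, the mean inhibition of sample wells plus 3 SD, cut at about 35% in these data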;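 also: loss of TO-PRO-1 fluorescence as compound displaces dye from 1x1 AA loop RNA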
dCAG dye counter: DNA CAG dye complex inhibition counter-screen; inhibition, % at 3 µM; d(CAG) DNA oligo TO-PRO-1 dye displacement, fluorescence; actives 94% (n = 4,300); shares compounds with rCAG RNA binder;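 active = inhibition above its plate's cutoff, the mean test-well inhibition plus 3 SD, cut at about 4.8% in these data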;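 also: hits displace the dye from DNA and so lower well fluorescence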
Each line names hits and unclear results; the compound was inactive in the other large screens (follow-up assays come after a bar, where shown).

CCOC(=O)c1ccc(N2C(=O)c3n[nH]c(C)c3C2c2ccco2)cc1 (stereo unspecified)	none
Cc1ccc(NC(=O)COC(=O)[C@H](C)NC(N)=O)c(C)c1	none
CCN(CC)c1nc(Nc2ccc(Cl)cc2)nc(OCC#N)n1	rCAG RNA binder 51 | rCAG bind conf inactive | dCAG dye counter inactive
COc1ccccc1NC(=O)c1cccc2c(Br)cccc12	none
CCCC(=O)Nc1sc(-c2ccccc2)c(-c2ccccc2)c1C(=O)O	rCAG RNA binder 41 | rCAG bind conf inactive | dCAG dye counter inactive
Cc1ccc(OCC(=O)Nc2ccc(C(=O)Nc3ccccc3C(=O)O)cc2)cc1C	rCAG RNA binder 51 | rCAG bind conf 80 | dCAG dye counter 45
COc1ccccc1-c1csc(NC(=O)c2ccc(N3C(=O)CCC3=O)cc2)n1	none
COc1cccc(CNC(=O)[C@H]2CCCN2C(=O)[C@H]2CCCN2C(=O)c2ccccc2C(F)(F)F)c1	none (no result: Exocytosis inh, ABCB6 inh 2)
CC1(C(=O)NS(=O)(=O)c2ccc(Cl)cc2)CCN1C(=O)C1(c2ccccc2)CCCC1 (stereo unspecified)	rCAG RNA binder 49.9 | rCAG bind conf 40.1 | dCAG dye counter 11.8
O=C1/C(=C/c2cccc(F)c2)Oc2cc(O)ccc21	none
Cc1ccc(/C=N/NC(=O)CNC(=O)c2cccc([N+](=O)[O-])c2C)o1	none
Cc1c(Cl)cccc1NC(=O)NCc1cccnc1	none
COc1ccccc1/C=C1\SC(=S)N(NS(=O)(=O)c2ccccc2)C1=O	rCAG RNA binder 69 | rCAG bind conf 69 | dCAG dye counter 22
CC1(C(=O)NS(=O)(=O)Cc2ccccc2)CCN1C(=O)C1(c2ccc(Cl)cc2)CCC1 (stereo unspecified)	rCAG RNA binder 40.9 | rCAG bind conf inactive | dCAG dye counter 6.7
CSCCC(NS(=O)(=O)c1ccccc1F)C(=O)NCc1ccncc1 (stereo unspecified)	none
COc1ccc(C(NC(=O)/C=C/c2ccco2)c2ccc(OC)cc2)cc1	none
COC(=O)[C@H](CC(C)C)N1Cc2nnn(Cc3ccc(C)cc3)c2-c2cc(F)ccc2S1(=O)=O	none (no result: Exocytosis inh, PG9 Ab binder, ABCB6 inh 2)
O=C(O)COc1ccccc1/C=C1\C(=O)Nc2ccc(Br)cc21	rCAG RNA binder 43 | rCAG bind conf inactive | dCAG dye counter 5.7
CC(C)CSC1=NSC2=NC(=O)/C(=C\c3ccccc3)C(=N)N12	rCAG RNA binder 76 | rCAG bind conf 39 | dCAG dye counter 9.9
O=C(CS(=O)(=O)c1ccccc1)CS(=O)(=O)c1ccccc1	rCAG RNA binder 53 (no result: Exocytosis inh, ABCB6 inh 2) | rCAG bind conf inactive | dCAG dye counter inactive
Cc1nn(-c2cccc(Cl)c2)c2nc(-c3ccco3)cc(C(=O)O)c12	rCAG RNA binder 72 | rCAG bind conf 77 | dCAG dye counter 40
CCCCN(C)Cc1c(C)[nH]c2ccc(C)cc2c1=O	none
O=C1C=C(Nc2ccccc2O)c2ccccc2C1=O	none
N#Cc1c(-c2ccccc2)nc(SCC(=O)N(c2ccccc2)c2ccccc2)[nH]c1=O	rCAG RNA binder 73.2 | rCAG bind conf 82.1 | dCAG dye counter 40.9
O=C(O)c1cccc(N/N=C/C2=C(Cl)c3cc(Cl)ccc3SC2)c1	rCAG RNA binder 35 | rCAG bind conf 80 | dCAG dye counter 50
COC(=O)Cc1ccc(NC(=O)c2ccc(Br)o2)cc1	none
COc1cccc(-c2nnc(NC(=O)c3ccc4ncsc4c3)o2)c1	none
Cc1ccc(-n2nnnc2SCC(=O)NC(C(=O)O)(c2ccccc2)c2ccccc2)cc1C	rCAG RNA binder 38.0 | rCAG bind conf 38.4 | dCAG dye counter 10.3
Cc1ccc(C(=O)C2=C(O)C(=O)N(Cc3ccco3)C2c2ccc(N(C)C)cc2)o1 (stereo unspecified)	none
COc1cc(NS(=O)(=O)c2ccc(N/C=C(\C=O)c3nc4ccccc4o3)cc2)nc(OC)n1	rCAG RNA binder 35 | rCAG bind conf 39 | dCAG dye counter 11
Cc1csc(NC(=O)CSc2sc3c(O)cc(=O)[nH]c3c2C#N)n1	rCAG RNA binder 75 | rCAG bind conf 37 | dCAG dye counter 14
Cc1ccc(-n2sc3cc(F)ccc3c2=O)c(C)c1	none
O=C(O)c1[nH]c2ccccc2c1C(c1c(F)cccc1Cl)c1c(C(=O)O)[nH]c2ccccc12	rCAG RNA binder 57 | rCAG bind conf inactive | dCAG dye counter 8.0
CC1(C(=O)Nc2ccccc2)CCN1C(=O)C1(c2ccc(Cl)cc2)CC1 (stereo unspecified)	none
CC(C)(C)c1ccc(S(=O)(=O)NC(=O)C2(C)CCN2C(=O)c2cccc3ccccc23)cc1 (stereo unspecified)	rCAG RNA binder 57 | rCAG bind conf 52 | dCAG dye counter 16
O=C(C1=NN[C@@H]2C(=O)N(c3cccc(C(F)(F)F)c3)C(=O)[C@H]12)C(c1ccccc1)c1ccccc1	rCAG RNA binder 55 | rCAG bind conf inactive | dCAG dye counter 8.9
CCOCCCNC(=S)N1CCN(c2nc(-c3ccccc3)cs2)CC1	none
O=S1(=O)c2ccc(N3CCSCC3)cc2Oc2ccccc2CN1Cc1cn(Cc2ccc(F)cc2)nn1	none (no result: Exocytosis inh, PG9 Ab binder, ABCB6 inh 2)
CCSC1=NC(C)(C)C=C(/C=C/c2ccc(Cl)cc2Cl)N1	none
O=C(NC(Cc1ccccc1)C(=O)O)C1CCN(S(=O)(=O)c2ccccc2C(F)(F)F)CC1 (stereo unspecified)	none
O=C(NCc1cc([N+](=O)[O-])ccc1O)c1cccc(NS(=O)(=O)c2ccccc2)c1	none
COC(=O)CSc1nc(C)c2c(n1)CCCC2	none
CCOc1ccc(-n2c(O)c(/C=N/NC(=O)C3COc4ccccc4O3)c3ccccc3c2=O)cc1 (stereo unspecified)	rCAG RNA binder 76 | rCAG bind conf 74 | dCAG dye counter 37
O=C(NC1CC1)c1c[nH]c2ccc(S(=O)(=O)Nc3cccc(C(F)(F)F)c3)cc2c1=O	rCAG RNA binder 36 | rCAG bind conf inactive | dCAG dye counter 6.0
O=C(c1ccccc1NS(=O)(=O)c1ccc(Cl)cc1)N1CCc2ccccc21	rCAG RNA binder 47 | rCAG bind conf 61 | dCAG dye counter 15
COc1nccnc1NS(=O)(=O)c1ccc(NC(=S)NC(=O)/C=C/c2ccc(F)cc2)cc1	rCAG RNA binder 71 | rCAG bind conf 59 | dCAG dye counter 24
Cc1ccc(/C=N/Nc2cccc(C(=O)O)c2)s1	rCAG RNA binder 36 | rCAG bind conf inactive | dCAG dye counter 4.8
CC1(C(=O)NS(=O)(=O)c2ccc(F)cc2F)CCN1C(=O)c1ccccc1CCc1ccccc1 (stereo unspecified)	rCAG RNA binder 50.8 | rCAG bind conf 42.5 | dCAG dye counter 10.2
COc1cc(C(=O)Nc2c(C(=O)O)[nH]c3ccccc23)cc(OC)c1OC	none
COc1ccccc1C(=O)N1CCC2CCN(C(=O)OC(C)(C)C)C2C1 (stereo unspecified)	none (no result: Exocytosis inh, ABCB6 inh 2)
